# Test results reported in the supplement of paper PMC8728848.
# The sample as a whole holds a higher share of the strongest signals than the screen did.
# B1: Latrophilin-3 (Homo sapiens), Q9HAR2 (protein)
# chain: MWPSQLLIFMMLLAPIIHAFSRAPIPMAVVRRELSCESYPIELRCPGTDVIMIESANYGRTDDKICDSDPAQMENIRCYLPDAYKIMSQRCNNRTQCAVVAGPDVFPDPCPGTYKYLEVQYECVPYKVEQKVFLCPGLLKGVYQSEHLFESDHQSGAWCKDPLQASDKIYYMPWTPYRTDTLTEYSSKDDFIAGRPTTTYKLPHRVDGTGFVVYDGALFFNKERTRNIVKFDLRTRIKSGEAIIANANYHDTSPYRWGGKSDIDLAVDENGLWVIYATEQNNGKIVISQLNPYTLRIEGTWDTAYDKRSASNAFMICGILYVVKSVYEDDDNEATGNKIDYIYNTDQSKDSLVDVPFPNSYQYIAAVDYNPRDNLLYVWNNYHVVKYSLDFGPLDSRSGQAHHGQVSYISPPIHLDSELERPSVKDISTTGPLGMGSTTTSTTLRTTTLSPGRSTTPSVSGRRNRSTSTPSPAVEVLDDMTTHLPSASSQIPALEESCEAVEAREIMWFKTRQGQIAKQPCPAGTIGVSTYLCLAPDGIWDPQGPDLSNCSSPWVNHITQKLKSGETAANIARELAEQTRNHLNAGDITYSVRAMDQLVGLLDVQLRNLTPGGKDSAARSLNKAMVETVNNLLQPQALNAWRDLTTSDQLRAATMLLHTVEESAFVLADNLLKTDIVRENTDNIKLEVARLSTEGNLEDLKFPENMGHGSTIQLSANTLKQNGRNGEIRVAFVLYNNLGPYLSTENASMKLGTEALSTNHSVIVNSPVITAAINKEFSNKVYLADPVVFTVKHIKQSEENFNPNCSFWSYSKRTMTGYWSTQGCRLLTTNKTHTTCSCNHLTNFAVLMAHVEVKHSDAVHDLLLDVITWVGILLSLVCLLICIFTFCFFRGLQSDRNTIHKNLCISLFVAELLFLIGINRTDQPIACAVFAALLHFFFLAAFTWMFLEGVQLYIMLVEVFESEHSRRKYFYLVGYGMPALIVAVSAAVDYRSYGTDKVCWLRLDTYFIWSFIGPATLIIMLNVIFLGIALYKMFHHTAILKPESGCLDNIKSWVIGAIALLCLLGLTWAFGLMYINESTVIMAYLFTIFNSLQGMFIFIFHCVLQKKVRKEYGKCLRTHCCSGKSTESSIGSGKTSGSRTPGRYSTGSQSRIRRMWNDTVRKQSESSFITGDINSSASLNREGLLNNARDTSVMDTLPLNGNHGNSYSIASGEYLSNCVQIIDRGYNHNETALEKKILKELTSNYIPSYLNNHERSSEQNRNLMNKLVNNLGSGREDDAIVLDDATSFNHEESLGLELIHEESDAPLLPPRVYSTENHQPHHYTRRRIPQDHSESFFPLLTNEHTEDLQSPHRDSLYTSMPTLAGVAATESVTTSTQTEPPPAKCGDAEDVYYKSMPNLGSRNHVHQLHTYYQLGRGSSDGFIVPPNKDGTPPEGSSKGPAHLVTSL
# How the values were obtained:
# Assay in all cases: glycan array binding signal (z-score within array); higher = stronger binding
# Settings in all cases: glycan notation: IUPAC condensed, linker removed
# Fuc(a1-2)Gal = molecular target: Fuc(a1-2)Gal
# Outline: (§1)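 The binding signal is a Z-score computed within each array. Data were drawn from 3228 arrays in the Consortium for Functional Glycomics database, restricted to those with a known protein sequence. Scores were averaged over arrays of the same protein sequence at different concentrations or buffers, and over linkers, and negative values can be taken as non-binding.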
# [1] = molecular target: Fuc(a1-2)Gal(b1-3)GalNAc(b1-4)[Neu5Ac(a2-3)]Gal(b1-4)Glc
# Outline: as §1
# Fuc(a1-2)Gal(b1-3)GlcNAc = molecular target: Fuc(a1-2)Gal(b1-3)GlcNAc
# Outline: as §1
# [2] = molecular target: Fuc(a1-2)Gal(b1-3)GlcNAc(b1-3)GalNAc
# Outline: as §1
# [3] = molecular target: Fuc(a1-2)Gal(b1-4)GlcNAc(b1-2)[Fuc(a1-2)Gal(b1-4)GlcNAc(b1-4)]Man(a1-3)[Fuc(a1-2)Gal(b1-4)GlcNAc(b1-2)Man(a1-6)]Man(b1-4)GlcNAc(b1-4)GlcNAc
# Outline: as §1
# [4] = molecular target: Fuc(a1-2)Gal(b1-4)GlcNAc(b1-3)Gal(b1-4)GlcNAc(b1-3)Gal(b1-4)GlcNAc
# Outline: as §1
# [5] = molecular target: Fuc(a1-2)Gal(b1-4)GlcNAc(b1-6)GalNAc
# Outline: as §1
# [6] = molecular target: Fuc(a1-2)Gal(b1-4)[Fuc(a1-3)]GlcNAc(b1-3)GalNAc
# Outline: as §1
# [7] = molecular target: Fuc(a1-2)[Gal(a1-3)]Gal(b1-3)GlcNAc(b1-2)Man(a1-3)[Fuc(a1-2)[Gal(a1-3)]Gal(b1-3)GlcNAc(b1-2)Man(a1-6)]Man(b1-4)GlcNAc(b1-4)[Fuc(a1-6)]GlcNAc
# Outline: as §1
# [8] = molecular target: Fuc(a1-2)[Gal(a1-3)]Gal(b1-4)Glc
# Outline: as §1
# [9] = molecular target: Fuc(a1-2)[Gal(a1-3)]Gal(b1-4)GlcNAc(b1-2)Man(a1-3)[Fuc(a1-2)[Gal(a1-3)]Gal(b1-4)GlcNAc(b1-2)Man(a1-6)]Man(b1-4)GlcNAc(b1-4)GlcNAc
# Outline: as §1
# [10] = molecular target: Fuc(a1-2)[GalNAc(a1-3)]Gal(b1-4)GlcNAc(b1-3)GalNAc
# Outline: as §1
# [11] = molecular target: Fuc(a1-2)[GalNAc(a1-3)]Gal(b1-4)[Fuc(a1-3)]GlcNAc(b1-3)GalNAc
# Outline: as §1
# [12] = molecular target: Fuc(a1-3)[Gal(b1-4)]GlcNAc(b1-6)[Neu5Ac(a2-3)Gal(b1-3)]GalNAc
# Outline: as §1
# Gal(a1-2)Gal = molecular target: Gal(a1-2)Gal
# Outline: as §1
# [13] = molecular target: Gal(a1-3)Gal(b1-3)GlcNAc(b1-6)GalNAc
# Outline: as §1
# Gal(a1-3)Gal(b1-4)GlcNAc = molecular target: Gal(a1-3)Gal(b1-4)GlcNAc
# Outline: as §1
# [14] = molecular target: Gal(b1-3)[Fuc(a1-4)]GlcNAc
# Outline: as §1
# [15] = molecular target: Gal(b1-3)[Fuc(a1-4)]GlcNAc(b1-3)Gal(b1-3)[Fuc(a1-4)]GlcNAc
# Outline: as §1
# [16] = molecular target: Gal(b1-4)GlcNAc(b1-2)Man(a1-6)Man(b1-4)GlcNAc(b1-4)GlcNAc
# Outline: as §1
# [17] = molecular target: Gal(b1-4)GlcNAc(b1-3)Gal(b1-4)GlcNAc
# Outline: as §1
# [18] = molecular target: Gal(b1-4)GlcNAc(b1-3)[Gal(b1-4)GlcNAc(b1-6)]Gal(b1-4)GlcNAc
# Outline: as §1
# Gal(b1-6)Gal = molecular target: Gal(b1-6)Gal
# Outline: as §1
# [19] = molecular target: Gal3S(b1-4)[Fuc(a1-3)]Glc6S
# Outline: as §1
# Gal6S(b1-3)GlcNAc = molecular target: Gal6S(b1-3)GlcNAc
# Outline: as §1
# [20] = molecular target: GalNAc(a1-3)GalNAc(b1-3)Gal(a1-4)Gal(b1-4)Glc
# Outline: as §1
# GalNAc4S6S(b1-4)GlcNAc = molecular target: GalNAc4S6S(b1-4)GlcNAc
# Outline: as §1
# GalNAc6S(b1-4)GlcNAc = molecular target: GalNAc6S(b1-4)GlcNAc
# Outline: as §1
# Glc(a1-4)Glc = molecular target: Glc(a1-4)Glc
# Outline: as §1
# [21] = molecular target: GlcNAc(a1-4)Gal(b1-4)GlcNAc(b1-3)Gal(b1-4)[Fuc(a1-3)]GlcNAc(b1-3)Gal(b1-4)[Fuc(a1-3)]GlcNAc
# Outline: as §1
# [22] = molecular target: GlcNAc(b1-2)Gal(b1-3)GalNAc
# Outline: as §1
# [23] = molecular target: GlcNAc(b1-2)[GlcNAc(b1-4)]Man(a1-3)[GlcNAc(b1-2)Man(a1-6)]Man(b1-4)GlcNAc(b1-4)GlcNAc
# Outline: as §1
# [24] = molecular target: GlcNAc(b1-2)[GlcNAc(b1-6)]Man(a1-6)[GlcNAc(b1-2)Man(a1-3)][GlcNAc(b1-4)]Man(b1-4)GlcNAc(b1-4)GlcNAc
# Outline: as §1
# [25] = molecular target: GlcNAc(b1-4)GlcNAc(b1-4)GlcNAc(b1-4)GlcNAc(b1-4)GlcNAc
# Outline: as §1
# [26] = molecular target: Man(a1-2)Man(a1-3)[Man(a1-2)Man(a1-6)]Man
# Outline: as §1
# [27] = molecular target: Man(a1-2)Man(a1-3)[Man(a1-2)Man(a1-6)]Man(a1-6)[Man(a1-2)Man(a1-2)Man(a1-3)]Man
# Outline: as §1
# [28] = molecular target: Man(a1-2)Man(a1-3)[Man(a1-2)Man(a1-6)]Man(a1-6)[Man(a1-2)Man(a1-2)Man(a1-3)]Man(b1-4)GlcNAc(b1-4)GlcNAc
# Outline: as §1
# [29] = molecular target: Neu5Ac(a2-3)Gal(b1-3)[Fuc(a1-4)]GlcNAc(b1-3)Gal(b1-3)[Fuc(a1-4)]GlcNAc
# Outline: as §1
# [30] = molecular target: Neu5Ac(a2-3)Gal(b1-4)GlcNAc(b1-2)Man(a1-3)[GlcNAc(b1-2)Man(b1-4)GlcNAc(b1-2)Man(a1-6)]Man(b1-4)GlcNAc(b1-4)GlcNAc
# Outline: as §1
# [31] = molecular target: Neu5Ac(a2-3)Gal(b1-4)GlcNAc(b1-3)GalNAc
# Outline: as §1
# [32] = molecular target: Neu5Ac(a2-3)Gal(b1-4)[Fuc(a1-3)]GlcNAc(b1-3)GalNAc
# Outline: as §1
# [33] = molecular target: Neu5Ac(a2-3)GalNAc(b1-4)GlcNAc
# Outline: as §1
# [34] = molecular target: Neu5Ac(a2-3)[Neu5Ac(a2-6)]GalNAc
# Outline: as §1
# Neu5Ac(a2-6)Gal(b1-4)Glc = molecular target: Neu5Ac(a2-6)Gal(b1-4)Glc
# Outline: as §1
# [35] = molecular target: Neu5Ac(a2-8)Neu5Ac(a2-8)Neu5Ac(a2-3)[GalNAc(b1-4)]Gal(b1-4)Glc
# Outline: as §1
# [36] = molecular target: Neu5Ac9Ac(a2-6)Gal(b1-4)GlcNAc
# Outline: as §1
binder,measurement,setting,value
B1,glycan array binding signal (z-score),Fuc(a1-2)Gal,0.041
same,glycan array binding signal (z-score),[1],-0.493
same,glycan array binding signal (z-score),Fuc(a1-2)Gal(b1-3)GlcNAc,-0.169
same,glycan array binding signal (z-score),[2],0.261
same,glycan array binding signal (z-score),[3],-0.478
same,glycan array binding signal (z-score),[4],0.659
same,glycan array binding signal (z-score),[5],2.91
same,glycan array binding signal (z-score),[6],4.34
same,glycan array binding signal (z-score),[7],-0.721
same,glycan array binding signal (z-score),[8],0.962
same,glycan array binding signal (z-score),[9],-0.684
same,glycan array binding signal (z-score),[10],-0.844
same,glycan array binding signal (z-score),[11],4.19
same,glycan array binding signal (z-score),[12],-0.297
same,glycan array binding signal (z-score),Gal(a1-2)Gal,2.83
same,glycan array binding signal (z-score),[13],-0.37
same,glycan array binding signal (z-score),Gal(a1-3)Gal(b1-4)GlcNAc,-0.823
same,glycan array binding signal (z-score),[14],-0.275
same,glycan array binding signal (z-score),[15],-0.618
same,glycan array binding signal (z-score),[16],3.58
same,glycan array binding signal (z-score),[17],-0.111
same,glycan array binding signal (z-score),[18],3.02
same,glycan array binding signal (z-score),Gal(b1-6)Gal,-0.409
same,glycan array binding signal (z-score),[19],-0.622
same,glycan array binding signal (z-score),Gal6S(b1-3)GlcNAc,0.183
same,glycan array binding signal (z-score),[20],-1.16
same,glycan array binding signal (z-score),GalNAc4S6S(b1-4)GlcNAc,1.42
same,glycan array binding signal (z-score),GalNAc6S(b1-4)GlcNAc,3.81
same,glycan array binding signal (z-score),Glc(a1-4)Glc,-0.053
same,glycan array binding signal (z-score),[21],2.21
same,glycan array binding signal (z-score),[22],1.25
same,glycan array binding signal (z-score),[23],0.886
same,glycan array binding signal (z-score),[24],-0.448
same,glycan array binding signal (z-score),[25],0.111
same,glycan array binding signal (z-score),[26],-1.71
same,glycan array binding signal (z-score),[27],0.047
same,glycan array binding signal (z-score),[28],1.12
same,glycan array binding signal (z-score),[29],6.27
same,glycan array binding signal (z-score),[30],0.035
same,glycan array binding signal (z-score),[31],0.708
same,glycan array binding signal (z-score),[32],3.18
same,glycan array binding signal (z-score),[33],-0.972
same,glycan array binding signal (z-score),[34],-1.4
same,glycan array binding signal (z-score),Neu5Ac(a2-6)Gal(b1-4)Glc,1.15
same,glycan array binding signal (z-score),[35],-1.01
same,glycan array binding signal (z-score),[36],-0.383
